Compound activity deposited in PubChem by National Center for Advancing Translational Sciences (NCATS).
The list is not random: actives were taken first. Their share in the collection is about 19%.
HT1080-NT tox – kills 2HG-producing HT-1080-NT fibrosarcoma cells; HT-1080-NT fibrosarcoma viability, CellTiter-Glo ATP luminescence, 48 h; Potency, µM (series often up to 46.1 µM), without a hit: at the top dose activity, negative = less viability, usual class: cytotoxic; 360,000 compounds, 1.6% hits; AID 686970;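 further: NT is the 2HG producing partner of a matched IDH1 knockdown line; potency means the concentration at half of the fitted maximal effect; 0% = DMSO-treated cells and -100% = media-only wells without cells; nearly all actives have a fitted effect of over 55% in size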
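750 cells/well, RPMI + 5% FBS; 2 h settle, compound pin-transfer, 48 h at 37 degrees C. CellTiter-Glo 10 min RT, luminescence. Normalized to DMSO and media-only wells.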
DT40 TDP1 CPT – growth inhibition of DT40 Tdp1-/-;hTDP1 cells with camptothecin (screen for TDP1 inhibitors) | chicken DT40 Tdp1-/-;hTDP1 cells + 20 nM CPT, ATP luminescence, 48 h | Potency, µM (series often up to 46.2 µM), for inactives: at the top dose activity change, negative = growth inhibition, actives largely listed as inhibitors | 420,000 compounds, 12% hits | AID 686979; further: potency means the concentration at half of the fitted maximal effect; nearly all actives have a fitted effect of over 55% in size
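Chicken DT40 Tdp1-/- cells stably complemented with human TDP1 were seeded at 400 cells/well in medium containing 20 nM camptothecin, exposed to pin-transferred compounds, and grown at 37 °C for at least 48 hr. Viability was read as ATP luminescence.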
IL-1B inflam inh – blocks inflammasome-driven IL-1 beta release. activity change, % at 57.5 µM. THP-1 LPS/ATP IL-1B secretion, AlphaLISA, 16 h; stronger effect = lower value. AID 743279. 360,000 compounds, 4.7% hits; in the data active means activity change below about -50%; inconclusive means mostly about -30% to -49%
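THP-1 cells pretreated 1 hr with compounds (up to 57.5 uM final), then stimulated with LPS (250 ng/mL final) plus ATP (1.25 mM final); secreted IL-1B measured by AlphaLISA after 16 hr, decreased signal indicating inhibition.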
TDP1 cell noCPT – qHTS for Inhibitors of human tyrosyl-DNA phosphodiesterase 1 (TDP1): qHTS in cells in absence of CPT; DT40 Tdp1-/- hTDP1 cells, no CPT, ATP luminescence, 48 h; AID 686978, 2013; Potency, µM (highest dose often 46.2 µM), for inactives: top-dose activity change, negative = growth inhibition, actives largely listed as inhibitors; 420,000 compounds, 15% hits; further: potency means the concentration at half of the fitted maximal effect; nearly all actives have a fitted effect of over 55% in size
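Stably hTDP1-transfected Tdp1-null chicken DT40 cells were treated with library compounds minus camptothecin and grown for at least 48 hr at 37 °C, after which cellular ATP was quantified by luminescence.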
HT1080 IDH1KD tx – kills HT-1080 cells with IDH1 knockdown; 360,000 compounds, 2% hits; Potency, µM (series often up to 46.1 µM), without a hit: at the highest dose activity, negative = toxicity, usual class: cytotoxic; AID 686971; HT-1080 IDH1 knockdown viability, ATP luminescence, 48 h;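 further: potency means the concentration at half of the fitted maximal effect; 0% = DMSO wells and -100% = cell-free medium wells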
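Using the IDH1-knockdown HT-1080 line run in the same batch and compound series as the NT line, viability after 48 h at 37 °C was determined by CellTiter-Glo luminescence and expressed as % activity.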
* hit, by the source's call; ? = inconclusive; . = not tested or not shown. Unless noted, the call rests on the fitted dose curve; in most records, active means well fitted curve in the direction sought with a large enough effect; inconclusive means small, poorly fitted or top-dose-only effect, or another doubt; inactive means no such curve, though single readings can be large; an effect the other way counts as inactive or inconclusive. Unless noted, on the % scale 0 is the no-effect control and ±100 the full control effect.

SMILES	HT1080-NT tox	DT40 TDP1 CPT	IL-1B inflam inh	TDP1 cell noCPT	HT1080 IDH1KD tx
COc1ccc(-c2cn3cccnc3n2)cc1NC(=O)c1c(F)cccc1F	.	?	.	26µM*	.
CCOc1ccc(NS(=O)(=O)c2ccc(C(=O)NCCCN3CCCC3=O)cc2)cc1	-2%	?	2	18µM*	-2%
COc1cc(F)ccc1-c1csc(C(O)(c2ccccc2)C(F)(F)F)n1 (stereo not drawn)	?	23µM*	?	15µM*	-26%
CCC(=O)Nc1c2c(nn1-c1ccc(F)cc1)CS(=O)(=O)C2	8%	7%	4	-1%	16%
O=C1CC(c2ccc3c(c2)OCO3)c2cc3c(cc2N1)OCO3 (stereo not drawn)	-4%	-29%	-20	?	-8%
COc1ccc(-c2csc(NC(=S)NC(=O)c3cccs3)n2)cc1Br	6%	?	20	?	0%
Cc1ccc(NC(=O)CN2C(=O)c3ccccc3C2=O)nc1	12%	-4%	-5	-22%	12%
COc1ccc(C(NC(=O)C2CCN(CCOc3ccc(Cl)cc3)CC2)c2cccs2)cc1 (stereo not drawn)	21µM*	?	-71*	?	?
CCc1ccc(NC(=O)CSCc2nc(N)nc(Nc3ccccc3CC)n2)cc1	-2%	15µM*	?	?	-7%
O=C(NC1CCCCCC1)C1CCN(S(=O)(=O)c2cccc3cccnc23)CC1	0%	-3%	-5	-10%	10%
CCOC(=O)C(=O)N(C)c1c(CC)nc2c(OCc3cc(Cl)cc(Cl)c3)cccn12	-17%	18µM*	-14	21µM*	-23%
COC(=O)c1ccc(Cn2c(C)c(C(=O)NCc3ccc(Cl)c(Cl)c3)sc2=O)o1	?	?	-2	21µM*	?
O=c1[nH]c(=O)n(-c2ccccc2)c2c1C(C(F)(F)F)(C(F)(F)F)N=C(CCC1CCCCC1)N2	-2%	?	21	18µM*	0%
CCN(c1ccc(OC)cc1)S(=O)(=O)c1cc(-c2cc(C)no2)ccc1C(C)C	-7%	?	2	21µM*	-14%
O=C(Nc1ccccc1)C1CCCN(C(=O)c2ccc(Cl)cc2)C1 (stereo not drawn)	-21%	?	0	?	-24%
C/C=C/C(=O)Nc1cccc(C2=NOC3(C2)C[C@@H](C(N)=O)N(C(=O)C(c2ccccc2)c2ccccc2)C3)c1 (stereo partly drawn)	-2%	?	15	?	3%
S=C(c1ccc(N2CCCC2)c(Br)c1)N1CCCCC1	-9%	21µM*	-14	23µM*	2%
N#C/C(=C/c1ccc(N2CCCCC2)o1)C(=O)Nc1ccc(Cl)cc1	5%	?	-13	?	12%
CCOC(=O)C1(C)CCN1C(=O)c1ccc2c(c1)CCO2 (stereo not drawn)	27%	-18%	-7	-1%	1%
CN(C)C(=O)/C(=C\c1cccc(Oc2ccccc2)c1)NC(=O)c1ccccc1	-14%	16µM*	-9	?	-21%
CCCOc1ccc(-c2nc(N3CCCCC3)c3ccccc3n2)cc1	.	-5%	.	-19%	.
COc1ccccc1NC(=O)NCCCN1CCN(c2cccc(Cl)c2)CC1	-23%	?	?	?	-27%
Cc1ccc(S(=O)(=O)N(CC(=O)NCCc2ccc(Cl)cc2)c2ccccc2C)cc1	.	18µM*	.	13µM*	.
COc1ccc2[nH]c(=O)c(CN(C3CCCCC3)C(c3nnnn3Cc3ccco3)C(C)C)cc2c1 (stereo not drawn)	-16%	12µM*	-93*	?	-24%
CCn1c(=NC(=O)CN2C(=O)CCC2=O)sc2c(OC)ccc(OC)c21	12%	?	-20	?	0%
Cc1ccc(S(=O)(=O)c2nc(S(=O)(=O)c3ccc(C)cc3)c(N3CCN(CCO)CC3)s2)cc1	?	23µM*	-68*	?	?
O=C(Nc1cccc(S(=O)(=O)N2CCCC2)c1)c1cccc(S(=O)(=O)N2CCOCC2)c1	-4%	?	50	?	7%
COc1ccc(C2Nc3cccc4cccc(c34)N2)cc1	3%	21µM*	29	?	-1%
